The values that follow come from PubChem BioAssay AID2501 (Southern Research Specialized Biocontainment Screening …, 2010).

By inhibition is commonly meant the drop in the measured response relative to a control, in per cent. The term IC50 denotes the concentration that inhibits the measured activity by half.

Screen size: about 2,200 compounds; about 1,200 (55%) were called active. So high a share suggests a set chosen from earlier hits. Some of the results follow. Unmarked numbers belong to inactive results. The limit is not given here; nearly all actives have IC50 up to about 92 µM.

This test is described as follows: counter assay for TAg ATPase ADP read-out – biochemical, ADP-Hunter, fluorescence, counter-screen (AID 2501).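 Also: purified T antigen ATPase.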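 As to inhibition: 0% = enzyme with vehicle and 100% = reference inhibitor wells; higher means more inhibition.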 The conditions noted are these: series mostly up to 100 µM; inhibition: at the top concentration. In general terms: A counterscreen serves to expose hits that act by an unwanted route or on another target.
Turning to `CCCc1cc(C(=O)N2CCCC(C(=O)c3cccc4ccccc34)C2)n(C)n1` (stereo unspecified), the “inhibition” value was 15.6%.

`CC(NC(=O)Nc1ccc(O)cc1)(C(F)(F)F)C(F)(F)F`: the IC50 was 6.77 µM (active). On to `O=[N+]([O-])c1c(Nc2ccc(O)cc2)cc(Cl)c2nonc12`, for which the IC50 is 26.9 µM (active). Regarding `O=S(=O)(NC1=NCCCCC1)c1ccc2sc(NS(=O)(=O)c3ccc4ccccc4c3)nc2c1`, the “inhibition” value is 26.5%.

For the molecule `Oc1ccc(/C=N/Nc2nccnc2Cl)cc1`, the IC50 is 3.29 µM (active). `COc1cc(/C=C2\NC(=S)N(C)C2=O)ccc1O`: the half-inhibitory concentration (IC50) is 3.23 µM (active).

With `COc1cc(/C=N/N(C)C)cc(Br)c1O`, the IC50 is 3.75 µM (active). Take `COc1ccc(/C=N/NC(=O)CCc2n[nH]c(=O)[nH]c2=O)cc1O`: the IC50 is 7.94 µM (active). On the same count and under the same terms, then `CCNc1nc(NCC)nc(N/N=C/c2ccc(O)c(OC)c2)n1`, with 5.21 µM (active).

With `C(=Nc1ccc(Nc2ccccc2)cc1)c1ccc2ccccc2c1`, the IC50 is 6.4 µM (active). As for `CCOC1=C/C(=C/c2c(N)n3nc(-c4ccccc4)sc3nc2=O)C=CC1=O`, the IC50 is 11.2 µM (active). As for `CCOC(=O)C1CCN(c2ncnc3c2nnn3Cc2ccccc2Cl)CC1`, the “inhibition” value was -12.6%. Take `O=C(NC(=S)Nc1cccc(S(=O)(=O)NC2=NCCC2)c1)c1cc(-c2ccco2)nc2ccccc12`: the “inhibition” value is 9.2%.

For `O=C(CN1CCN(c2ccc(O)cc2)CC1)Nc1cc(S(=O)(=O)N2CCOCC2)ccc1Cl`, the IC50 is 6.43 µM (active). As to `CCCCOC(=O)Nc1ccc(N(C)C)cc1`, the IC50 is 4.65 µM (active). Same read-out and setting: then `COc1ccc(NC2CCCN(Cc3cccc4cnccc34)C2)cc1OC` (stereo unspecified), with 8.39 µM (active).

With `NC(=O)NCCCC(=O)OCC(=O)c1ccc2ccccc2c1`, the “inhibition” value was -5.96%. With `Nc1cccc2nsnc12`, the 50% inhibitory concentration (IC50) was 11 µM (active). Turning to `CN1CCC(=C(c2ccccc2)c2ccc(Br)cc2)CC1`, the “inhibition” value is 26.6%.

As for `CN1CCN(S(=O)(=O)c2ccc3c(c2)NC(=O)C2CCCN32)CC1` (stereo unspecified), the “inhibition” value was -7.97%. Take `OCCC1CN(Cc2cccn2-c2ncccn2)CCN1CCc1ccccc1` (stereo unspecified): the “inhibition” value is -12.1%. Still for that read-out and setting: then `CC(=O)Nc1ccc(S(=O)(=O)N2CCN(Cc3ccccc3[N+](=O)[O-])CC2)cc1`, with -7.97%; and `COc1c(O)ccc2c1CN1CCc3cc4c(cc3C1C2)OCO4` (stereo unspecified), with 23.5%. As for `CCOc1ccc(/C=N/NC(=O)CSc2ccccn2)cc1O`, the IC50 was 2.66 µM (active). In the case of `COc1cc(OC)c(C2CC(=O)N3CN(c4ccccc4C)CSC3=C2C#N)cc1OC` (stereo unspecified), the “inhibition” value was 26.7%. In the case of `Cn1ncc2nnn(-c3ccccc3)c(=O)c21`, the “inhibition” value is -9.11%.

With `Cc1cc2c(N)cccc2nn1`, the “inhibition” value is 13.3%. On to `COc1cc(/C=N\NC(=O)CC(=O)NCCc2ccccc2)ccc1O`, for which the IC50 was 3.22 µM (active). Still for that read-out and setting: then `Nc1ccc(-c2nc3c(Cl)cc(N)cc3[nH]2)cc1`, with 4.91 µM (active). For the molecule `Cc1nn(-c2cccc(Cl)c2)c2nc(-c3ccco3)cc(C(=O)O)c12`, the “inhibition” value is -1.99%. As to `O=C(O)/C=C/C(=O)c1ccc2c(c1)CCc1ccccc1-2`, the “inhibition” value is 22.5%. As to `COc1cc(/C=C2\CCc3c2nc2ccccc2c3C(=O)O)cc(OC)c1OC`, the “inhibition” value is 13%.

On to `O=C(C[n+]1ccccc1)N/N=C/c1ccc(O)cc1`, for which the IC50 was 3.04 µM (active). Turning to `O=c1c(-c2ccc(O)cc2)coc2cc(OC3OC(CO)C(O)C(O)C3O)ccc12` (stereo unspecified), the IC50 is 12.9 µM (active).

For `COc1ccc(N2CSC3=C(C#N)C(c4cc(OC)c(OC)cc4OC)CC(=O)N3C2)c(OC)c1` (stereo unspecified), the IC50 is 78.4 µM (active). Take `Cc1nc2ccccc2c(=O)n1/N=C/c1cn(-c2ccccc2)nc1-c1cccs1`: the “inhibition” value is -4.96%. Consider `O=[N+]([O-])c1c(Nc2cccc(O)c2)cc(Cl)c2nonc12`, for which the “inhibition” value is -22%.

As to `CCOc1c(Br)cc(CNc2ccc(N3CCOCC3)cc2)cc1OC`, the IC50 is 6.04 µM (active). For the molecule `COc1ccc(-n2cc(CN3CCCC3)c(-c3cccc(F)c3)n2)cc1`, the “inhibition” value is -4.56%. Turning to `Cn1c(SCC(=O)c2ccc(O)c(O)c2)nnc1-c1cccs1`, the IC50 is 15.9 µM (active). As for `CC1=NN(c2nc(-c3ccccc3)cs2)C(=O)C1`, the concentration for half-maximal inhibition (IC50) is 56 µM (active). Same read-out and setting: as for `CC(=O)Oc1cc(O)c2c(=O)c(OC(C)=O)c(-c3ccc(OC(C)=O)c(OC(C)=O)c3)oc2c1`, the figure is 16.6 µM (active). `C=CCNC(=S)Nc1ccc(N(C)C)cc1`: the IC50 was 1.99 µM (active). As for `O=C(Nc1ccc(O)cc1)c1ccc(NC(=O)C2CCCO2)cc1` (stereo unspecified), the IC50 was 7.4 µM (active). On the same count and under the same terms, then `NC(=O)N/N=C/c1ccc(N2CCOCC2)s1`, with 10.7 µM (active). `N#C/C(=C\c1ccc(O)c(O)c1)C(=O)c1ccc(O)c(O)c1`: the 50% inhibitory concentration (IC50) is 3.24 µM (active). Still for that read-out and setting: then `O=c1cc(CN2CCN(c3ccc(O)cc3)CC2)nc2scc(-c3ccccc3)n12`, with 9.38 µM (active). Turning to `O=C(O)c1ccc(Nc2cc(Cl)c3nonc3c2[N+](=O)[O-])cc1`, the “inhibition” value was -10.8%. As to `CCCc1nc2ccccc2c(=O)n1/N=C/c1ccc(O)c(O)c1`, the IC50 is 10.5 µM (active). `Cc1cc(C)c2nc(-c3ccco3)cc(C(=O)O)c2c1`: the “inhibition” value was -31.8%.

For `Cc1nc(C)c(-c2csc(Nc3ccc(N)cc3)n2)s1`, the concentration for half-maximal inhibition (IC50) was 7.48 µM (active).

On to `CCN(CC)c1ccc(NC(=O)CCNS(=O)(=O)c2ccc3c(c2)CCC(=O)N3)c(C)c1`, for which the IC50 was 7.36 µM (active). For the molecule `Cc1coc2c1C(=O)C(=O)c1c-2ccc2c(C)cccc12`, the “inhibition” value was -32.7%. Still for that read-out and setting: then `O=C(O)CCC(=O)Nc1ccc(SSc2ccc(NC(=O)CCC(=O)O)cc2)cc1`, with -10.5%. Turning to `O=C(NCC1CCCO1)c1ccc2c(c1)N(Cc1ccc(F)cc1)CCS2` (stereo unspecified), the “inhibition” value is 26.3%. Turning to `CCN(CC)c1ccc(NC(=O)CSc2nc3nc(C)cc(C)c3c(=O)[nH]2)cc1`, the IC50 is 6.75 µM (active). Turning to `COc1cc(/C=N/NC(=S)NCCN2CCOCC2)ccc1O`, the IC50 was 2.37 µM (active). The same measure, in the same setting: as for `O=C(CC1SC(=O)NC1=O)Oc1ccc(/C=N/NC(=O)c2ccccc2O)cc1` (stereo unspecified), the figure is 50.6 µM (active). Take `Cc1cc(-c2n[nH]c(=S)n2/N=C/C=C/c2ccco2)n[nH]1`: the IC50 is 97.4 µM (active). In the case of `CCN=C(Nc1ccc2c(c1)OCO2)SC1CC(=O)N(c2ccc(OC)cc2)C1=O` (stereo unspecified), the “inhibition” value was -27.4%. Same read-out and setting: as for `CN(C(=O)COC(=O)CNC(=O)CNC(=O)c1ccc(Cl)cc1Cl)c1ccccc1`, the figure is 16.9%; as for `CCC(C)NC(=O)CC(c1ccccc1)c1cc(C)ccc1O` (stereo unspecified), 10.9%. For the molecule `OCCNc1nc(Nc2ccc(O)cc2)nc2ccccc12`, the IC50 was 2.57 µM (active). Same read-out and setting: then `Oc1ccc(-c2nc(-c3ccc(O)c(O)c3)cs2)cc1`, with 17.4 µM (active). In the case of `CC1(C)CC(=O)C(C=Nc2ccc(O)cc2)=C(O)C1`, the IC50 is 2.78 µM (active). For `CC(C)C(=O)c1ccc(O)c(O)c1`, the IC50 is 1.71 µM (active). As to `Oc1cccc(/C=N/NC(=S)Nc2cccnc2)c1O`, the IC50 was 8.21 µM (active).

Take `O=C(OCC1O[C@@H](OC(=O)c2cc(O)c(O)c(O)c2)[C@@H](OC(=O)c2cc(O)c(O)c(O)c2)[C@@H](OC(=O)c2cc(O)c(O)c(O)c2)[C@@H]1OC(=O)c1cc(O)c(O)c(O)c1)c1cc(O)c(O)c(O)c1` (stereo partly specified): the “inhibition” value is 5.82%. For `O=S(=O)(Nc1c(O)ccc2ccccc12)c1ccc(F)cc1`, the IC50 entry was “inactive”. As for `CCOc1cc(NS(=O)(=O)c2ccc(NC(C)=O)cc2)c(OCC)cc1NC(=O)c1cccs1`, the IC50 was 7.08 µM (active). As for `Oc1ccc(-c2csc(Nc3ccccn3)n2)cc1O`, the IC50 is 11.2 µM (active).

As to `CCOC(=O)c1cnc(Nc2nc3ccccc3o2)nc1CSC(=S)N1CCCCC1`, the “inhibition” value is -19.6%. In the case of `O=c1cc(-c2ccc(Br)cc2)[nH][nH]1`, the IC50 is 12.3 µM (active). On the same count and under the same terms, as for `CN(C)c1ccc(N/C=C/C(=O)c2ccccc2)cc1`, the figure is 3.25 µM (active).

As for `O=C(NC1CCCC1)C(c1ccc(F)cc1)N(Cc1ccc(F)cc1)C(=O)c1ccn[nH]1` (stereo unspecified), the “inhibition” value is -25.8%. In the case of `Oc1ccc(N2CCN(C(c3ccncc3)c3nnnn3C3CCCC3)CC2)cc1` (stereo unspecified), the IC50 is 3.39 µM (active).

With `CCn1c(Cc2ccccc2)nnc1SCC(=O)Nc1ccc(N2CCOCC2)c(Cl)c1`, the “inhibition” value was -5.22%. For `COc1ccc(Nc2ccc(Cl)cc2)c(C(=O)O)c1`, the IC50 is 9.23 µM (active). Take `CCCCCCNC(=O)N[C@H](C(=O)NCCC[C@H]1CN2C(=NC[C@H]2C)N1CCC(c1ccccc1)c1ccccc1)C(C)O` (stereo partly specified): the “inhibition” value was 3.98%. Consider `COc1cc(/C=N/NC(=O)c2ccc3c(c2)OCCO3)cc(Cl)c1O`, for which the IC50 was 6.64 µM (active). On to `COc1ccc(N2CCN(c3cc(=O)n(Cc4ccc(F)cc4)c(=O)[nH]3)CC2)cc1`, for which the “inhibition” value is 12%. For `O=c1oc2c3c4c(cc2s1)CCCN4CCC3`, the “inhibition” value was 17.1%. Consider `CN(C)c1ccc(NC(=O)CSc2nnc(-c3cnccn3)n2C)cc1`, for which the IC50 is 7.11 µM (active). For `COc1cc(/C=C2\SC(N)=NC2=O)ccc1O`, the IC50 is 4.85 µM (active). As to `Cc1nonc1C1CCCN1C(=O)c1cc(COc2ccc(F)cc2F)on1` (stereo unspecified), the “inhibition” value was -6.07%. With `COc1ccc(C2CC(=O)N3CN(c4ccccc4F)CSC3=C2C#N)cc1OC` (stereo unspecified), the “inhibition” value was 27.1%. For the molecule `Cc1ncc(CO)c(/C=N/NC(=O)c2cc(O)c(O)c(O)c2)c1O`, the “inhibition” value was -352%.

Take `O=C1CCC(CCC(=O)N2CCCC(C(=O)c3cccc(C(F)(F)F)c3)C2)=NN1` (stereo unspecified): the “inhibition” value is 21%.

On to `COc1ccc(-c2nnc(SCC(=O)c3ccc[nH]3)n2-c2ccccc2)cc1`, for which the “inhibition” value is -19.4%. For the molecule `COc1cc(/C=N/NC(=O)CC2C(=O)NN=C2C)ccc1O` (stereo unspecified), the IC50 is 5.63 µM (active). Regarding `CC(C)(C)c1nnc(NC(=O)CN2C(=O)C3C4C=CC(C4)C3C2=O)s1` (stereo unspecified), the “inhibition” value is -37.5%. Consider `O=C1CSC(=S)N1/N=C/c1ccc(O)c([N+](=O)[O-])c1`, for which the “inhibition” value was 6.19% [at 50 µM].

As for `CN(C)c1nc(NCc2ccccc2)nc(N/N=C/c2ccc(Cl)cc2Cl)n1`, the “inhibition” value was -30.1%. Consider `COc1cc(/C=N/Nc2nc(N3CCCC3)nc(N3CCCC3)n2)ccc1O`, for which the half-inhibitory concentration (IC50) was 6.61 µM (active).

Take `O=C1NN(c2ccccc2)C(=O)/C1=C/c1ccc(-c2ccc(Cl)c(C(=O)O)c2)o1`: the IC50 is 13.7 µM (active). As to `COc1cccc(C(=O)N(Cc2cc3cc(C)ccc3[nH]c2=O)C(C)C)c1`, the “inhibition” value was -6.8%. Turning to `Oc1ccc2c(c1)C1CCCC1(N1CCOCC1)O2` (stereo unspecified), the “inhibition” value is -102%. Consider `O=S(=O)(Nc1cccc(C(F)(F)F)c1)c1cnc[nH]1`, for which the “inhibition” value is 10.2%. `O=C(CCN1C(=O)C2CCCCC2C1=O)N1CCN(S(=O)(=O)c2cccc(F)c2)CC1` (stereo unspecified): the “inhibition” value was -19.8%. For `CN(C)c1ccc(Nc2nc(N)c([N+](=O)[O-])c(N3CCOCC3)n2)cc1`, the IC50 is 4.28 µM (active). The same measure, in the same setting: as for `COc1ccc(/C=N/NC(=O)c2ccoc2C)cc1O`, the figure is 5.08 µM (active). In the case of `COc1cccc(C2C(C(C)=O)=C(O)C(=O)N2CCNCCO)c1` (stereo unspecified), the “inhibition” value was 9.86%. Regarding `O=[N+]([O-])c1ccc(C2(O)CN(c3ccccc3)C3=[N+]2CCS3)cc1` (stereo unspecified), the “inhibition” value is 0.4%. The same measure, in the same setting: as for `COc1cc(/C=C2/C(C)=C(C#N)c3nc(N)c(C#N)c(C)c32)ccc1OCC(=O)O`, the figure is 16.5%.

As for `COC(=O)Cc1cc(=O)n(-c2nc3ccccc3s2)[nH]1`, the “inhibition” value was 24.2%.

For `CC(=O)Oc1cc2cccc(OC(C)=O)c(=O)c2c(OC(C)=O)c1OC(C)=O`, the IC50 is 91.6 µM (active).
